Inconclusive results are not listed. Activity calls are given as the source filed them. Calls come from the whole dose curve; as a rule, active = well fitted cell-killing curve with a large enough effect; inconclusive = small, poorly fitted or top-dose-only effect; inactive = flat fitted curve, though single readings scatter.
Assay: qHTS of pediatric cancer cell lines to identify multiple opportunities for drug repurposing: Primary screen for control Hh wild type fibroblast cells (AID 1347106); note: nearly all actives have a fitted effect of over 55% in size;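 for activity change, negative = cytotoxic: a drop in luminescence marks cytotoxicity and a rise apparent proliferation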
Settings: Hh wild-type fibroblast viability, CellTiter-Glo luminescence, 48 h; series mostly up to 46 µM; activity change, negative = cytotoxic: at the top concentration
From the text: Drug repurposing or repositioning has been offered as a strategy for drug development in oncology programs. This approach has special potential for childhood cancers and other rare or orphan diseases, where the expected return on new drug development has been a disincentive to pharmaceuticals.
In this project we exploit the poly-pharmacology of drugs to discover new indications via phenotypic screening of a panel of 19 well-characterized cell lines derived from solid tumors seen in children and adolescents. The goal is to identify approved drugs with previously unrecognized anticancer properties that has the potential to reveal new mechanisms and biological processes involved in carcinogenesis or drug resistance. We employed a titration-based paradigm (quantitative high-throughput screening or qHTS), where all compounds were tested at multiple concentrations for their effect on cell viability. Concentration-response curves (CRCs) were derived directly from the primary screen, and both potency and efficacy values were used to identify compounds with robust bioactivity profiles. We screened the NIH Chemical Genomics Center (NCGC) Pharmaceutical Collection (NPC) and Mechanism Interrogation Plate (MIPE) small molecule collections of approved and investigational compounds against these cell lines; and measured metabolically active cells after 48 hours of compound treatment as a proxy for cell viability.
Assay Submitter: Nathalia J. Martinez, National Center for Advancing Translational Sciences, National Institutes of Health, Rockville, MD, USA; email: natalia.martinez@nih.gov
[1] Shen, M et al. Quantitative high-throughput phenotypic screening of pediatric cancer cell lines identifies multiple opportunities for drug repurposing. Oncotarget 2017 Dec 19;9(4):4758-4772. PMID 29435139.
The cells were obtained from University of North Carolina (UNC), Pediatric Preclinical Testing Program (PPT), and Coriell Institute (CI).
qHTS cell viability assay:
Cells were assayed in growth media at a density of 500-1,000 cells/well. Five microliters of cells were dispensed into 1,536-well, white, solid-bottom, TC-treated plates (Greiner Bio One) using a multidrop dispenser and incubated at 37 degrees C, 5% CO2, under a humidified atmosphere for 5 hours. Twenty-three nanoliters of compounds and controls (neutral control DMSO or positive control bortezomib at final concentration of 2.3 µM) were subsequently transferred by Kalypsys pintool. For primary screens, the MIPE collection was tested at 11-point dilutions (final concentrations range from 0.78 nM to 46 µM) and the NPC collection at 8-point dilutions (final concentrations range from 0.59 nM to 46 µM). Compounds tested in follow-up screens were assayed at 11-point dilutions. Cells were incubated for 48 hours, followed by addition of 3 µL of CellTiter-Glo (Promega). After a 15 min incubation at room temperature, samples were analyzed for luminescence intensity using a ViewLux High-throughput CCD imager equipped with clear filters.
% is set by controls: 0 for no effect and ±100 for the full control effect; potency is the fitted concentration of half-maximal effect.

Row | Structure (SMILES) | activity change, negative = cytotoxic | Potency
1 | CN(C)CCC=C1c2ccccc2COc2ccc(CC(=O)O)cc21 | -21% (inactive) | –
2 | CCS(=O)(=O)N1CC(CC#N)(n2cc(-c3ncnc4[nH]ccc34)cn2)C1 | -0.538% (inactive) | –
3 | COC(=O)N[C@H](C(=O)N1CCC[C@@H]1c1ncc(-c2ccc(-c3ccc(-c4cnc([C@@H]5CCCN5C(=O)[C@@H](NC(=O)OC)C(C)C)[nH]4)cc3)cc2)[nH]1)C(C)C | -1.97% (inactive) | –
4 | CC(C)C[C@H](CC(=O)O)C(=O)N[C@@H](Cc1c[nH]c2ccccc12)C(=O)N[C@@H](C)c1ccccc1 | -6.94% (inactive) | –
5 | CC1(C)CCC2=C(O1)c1ccccc1C(=O)C2=O | 12.7% (inactive) | –
6 | CON=C(C(=O)N[C@@H]1C(=O)N2C(C(=O)OCOC(=O)C(C)(C)C)=C(C=Cc3scnc3C)CS[C@H]12)c1csc(N)n1 | -2.51% (inactive) | –
7 | CCN(CC)CCOC(=O)c1ccc(N)cc1 | -3.5% (inactive) | –
8 | CC(C)(Cc1ccc2ccccc2c1)NC[C@@H](O)COc1cccc(Cl)c1C#N | -2.6% (inactive) | –
9 | NCCS | 1.76% (inactive) | –
10 | O=C(O)c1ccc(-c2c[nH]c3ncc(-c4ccccc4)cc23)cc1C1CCCC1 | 21.2% (inactive) | –
11 | CC(=O)Oc1cc2c(s1)CCN(C(C(=O)C1CC1)c1ccccc1F)C2 (stereo not given) | -4.89% (inactive) | –
12 | CC(C)NCC(O)COc1cccc2[nH]ccc12 (stereo not given) | 10.5% (inactive) | –
13 | COc1ccc(C2Sc3ccccc3N(CCN(C)C)C(=O)C2OC(C)=O)cc1 (stereo not given) | -8.2% (inactive) | –
14 | CC(=O)CCCCn1c(=O)c2c(ncn2C)n(C)c1=O | 4.53% (inactive) | –
15 | CCN1CCC[C@H]1CNC(=O)c1cc(S(N)(=O)=O)ccc1OC | 7.32% (inactive) | –
16 | O=c1c(O)c(-c2ccc(O)cc2)oc2cc(O)cc(O)c12 | -5.79% (inactive) | –
17 | N#CC(=C(N)Sc1ccccc1N)C(C#N)=C(N)Sc1ccccc1N | 1.1% (inactive) | –
18 | CS(=O)c1ccc(-c2nc(-c3ccc(F)cc3)c(-c3ccncc3)[nH]2)cc1 (stereo not given) | 35.4% [at 92.7 µM] (inactive) | –
19 | CN[C@@H](C)C(=O)N[C@H]1CN(C(=O)CC(C)C)CC[C@H]2CC[C@@H](C(=O)NC(c3ccccc3)c3ccccc3)N2C1=O | -7.23% (inactive) | –
20 | C[N+]1(C)[C@@H]2CC(OC(=O)[C@H](CO)c3ccccc3)C[C@H]1[C@H]1O[C@@H]12 (stereo not given in full) | 7.49% (inactive) | –

Row | Structure (SMILES) | activity change, negative = cytotoxic | Potency
21 | Clc1ccc(-c2nc3sccn3c2C=NOCc2ccc(Cl)c(Cl)c2)cc1 | -2.72% (inactive) | –
22 | C[N+](C)(C)CCCCCC[N+](C)(C)C | 7.4% (inactive) | –
23 | Cc1ccc(/C=N/NC(=O)c2ccccc2Oc2ccccc2)o1 | -6.31% (inactive) | –
24 | CCOC(=O)O[C@]1(C(=O)OCCl)CC[C@@H]2[C@H]3CCC4=CC(=O)C=C[C@]4(C)[C@@H]3[C@@H](O)C[C@@]21C | -3.87% (inactive) | –
25 | CCNc1cc(NC2CCC(O)CC2)nc(Nc2ccc3c(ccn3Cc3ccccc3)c2)n1 (stereo not given) | -10.2% (inactive) | –
26 | CC=CC[C@@H](C)C(=O)[C@H]1C(=O)N[C@@H](C(C)C)C(=O)N(C)CC(=O)N(C)[C@@H](CC(C)C)C(=O)N[C@@H](C(C)C)C(=O)N(C)[C@@H](CC(C)C)C(=O)N[C@@H](C)C(=O)N[C@H](C)C(=O)N(C)[C@@H](CC(C)C)C(=O)N(C)[C@@H](CC(C)C)C(=O)N(C)[C@@H](C(C)C)C(=O)N1C | 9.09% (inactive) | –
27 | CCN(CC)CCNC(=O)c1ccc(N)cc1 | 21.5% (inactive) | –
28 | COCCOC(=O)C1=C(C)NC2=C(C(=O)CC(c3ccccc3OC)C2)C1c1cccc(O)c1 (stereo not given) | -14.6% (inactive) | –
29 | c1cc(-c2sc(-c3ccncc3)c(-c3ccncc3)c2-c2ccncc2)ccn1 | -20.4% (inactive) | –
30 | CO[C@H]1C=CO[C@@]2(C)Oc3c(C)c(O)c4c(O)c(c5c(c4c3C2=O)NC2(CCN(CC(C)C)CC2)N=5)=NC(=O)C(C)=CC=C[C@H](C)[C@H](O)[C@@H](C)[C@@H](O)[C@@H](C)[C@H](OC(C)=O)[C@H]1C | -3.02% (inactive) | –
31 | CC1(C)Cc2c(sc(NC(=S)NC(=O)c3ccccc3)c2C(=O)O)CO1 | -11.4% (inactive) | –
32 | O=c1cc(-c2ccccc2)oc2cc(O)c(O)c(O)c12 | -11.1% (inactive) | –
33 | C[C@H](NC(=O)C(=O)Nc1ccccc1C(C)(C)C)C(=O)N[C@@H](CC(=O)O)C(=O)COc1c(F)c(F)cc(F)c1F | -1.12% (inactive) | –
34 | CC(C)C(C)C=CC(C)C1CCC2C3=CC=C4CC(O)CCC4(C)C3CCC21C (stereo not given) | -1.12% (inactive) | –
35 | COc1ccc(-c2coc3cc(O)cc(O)c3c2=O)cc1 | -1.4% (inactive) | –
36 | O=C1NC(=O)C(=Cc2ccc3nccnc3c2)S1 | -17.4% [at 16.1 µM] (inactive) | –
37 | O=C(NOCC(O)CO)c1cc(Br)c(F)c(F)c1Nc1ccc(I)cc1F (stereo not given) | -6.72% (inactive) | –
38 | O=C(O)c1ccc(-c2cc3cccnc3c(-c3ccc4nonc4c3)n2)cc1 | -14.2% (inactive) | –
39 | O=C1NC(=O)C(=Cc2ccc(-c3ccc(F)cc3)o2)S1 | -6.1% (inactive) | –
40 | COc1cc(NC(=O)c2ccc(-c3ccc(Cl)cc3)o2)cc(OC)c1 | – | 10.5 µM (active)
